# Most compounds without a hit are left out; they make up all but 11% or so of the library.
# NS1 function inh: qHTS Assay for Inhibitors of Influenza NS1 Protein Function | AID 2326, 2010 | 270,000 compounds, 0.4% hits | Potency, µM (top dose mostly 46.1 µM), without a hit: top-dose activity, positive = more growth; calls by dose curve; further: actives are rising curves; nearly all actives have a fitted effect of over 50% in size
#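 In this qHTS, NS1 from influenza A is expressed in budding yeast, where it slows growth. Cells are switched from glucose to 2% galactose medium (pH 6.0, -URA), treated with compound, and growth recovery is read at OD600.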
# Sm TGR block: qHTS Assay for the Inhibitors of Schistosoma Mansoni Peroxiredoxins | purified TGR, DTNB reduction, TNB absorbance 405 nm | Schistosoma mansoni thioredoxin glutathione reductase (TGR), Q962Y6 | Potency, µM (top dose mostly 114 µM), for inactives: top-dose activity change, negative = inhibition, usual class: inhibitors | 360,000 compounds, 3% hits; further: on the % scale 0 is the no-effect control and ±100 the full control effect; nearly all actives have a fitted effect of over 60% in size
#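 Kinetic colorimetric format: TGR-catalysed, NADPH-driven DTNB reduction monitored via TNB absorbance. Enzyme dispensed at 20 nM; compound exposure 15 min at room temperature before reaction start.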
# Pf growth 48h: Primary qHTS for delayed death inhibitors of the malarial parasite plastid, 48 hour incubation; P. falciparum luciferase growth in erythrocytes, 48 h; Potency, µM (titrated, usually from 28.7 µM), inactives show top-dose activity change, negative = inhibition, actives largely listed as inhibitors; 310,000 compounds, 5.9% hits; AID 504832, 2011; further: on the % scale 0 is the no-effect control and ±100 the full control effect
#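 Erythrocytes infected with P. falciparum carrying an integrated firefly luciferase reporter (2% hematocrit, 0.1% parasitemia final) were exposed to compounds in RPMI 1640 with 0.5% Albumax at 37 C, 5% CO2. Growth inhibition was scored as reduced luminescence.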
# AMA1-RON2 inh: qHTS for Inhibitors of AMA1-RON; Towards Development of Antimalarial Drug Lead: Primary Screen; AlphaScreen AMA1-biotinylated RON2 peptide binding; AID 720542, 2013; 360,000 compounds, 0.2% hits; Potency, µM (top dose mostly 58.2 µM), inactives show top-dose activity change, negative = inhibition, most hits filed as inhibitors; Plasmodium falciparum AMA1 (3D7) - RON2 peptide interaction;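 further: 0% = vehicle wells and -100% = peptide control; nearly all actives have a fitted effect of over 45% in size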
#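 AMA1 (3D7) with his tag at 25 nM final met compounds first, then biotinylated RON2 peptide at 25 nM; detection used donor plus acceptor beads, 10 µg/mL apiece, read by AlphaScreen after 30 min at room temperature.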
# Pf growth 96h: Primary qHTS for delayed death inhibitors of the malarial parasite plastid, 96 hour incubation; P. falciparum luciferase reporter growth, 96 h; Potency, µM (series often up to 28.7 µM), inactives show at the top dose activity change, negative = inhibition, actives largely listed as inhibitors; 320,000 compounds, 6.9% hits; further: on the % scale 0 is the no-effect control and ±100 the full control effect
#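 Infected RBCs, 2% Hct / 0.05% parasitemia final; luciferase-reporter P. falciparum; cpd 96 h, 37 C, 5% CO2; luciferase detection reagent; luminescence.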
# The depositor's hits bear a star; i = inactive; ? = inconclusive; . = no result shown; [ ] = dose if it differs, or a comment. Unless noted, the call rests on the fitted dose curve; in most records, active means well fitted curve in the direction sought with a large enough effect; inconclusive means small, poorly fitted or top-dose-only effect, or another doubt; inactive means no such curve, though single readings can be large; an effect the other way counts as inactive or inconclusive. Potency means the concentration at half of the fitted maximal effect.
SMILES,NS1 function inh,Sm TGR block,Pf growth 48h,AMA1-RON2 inh,Pf growth 96h
COc1ccc(-c2ccc(NC(=O)c3ccco3)cc2)nn1,.,50µM*,?,-8%,-47%
Cn1c(=O)c2c(nc3n2CC(O)CN3c2ccccc2)n(C)c1=O (stereo not given),.,.,.,-11%,.
COc1cccc(N/C(SCc2cccc([N+](=O)[O-])c2)=C(/C#N)C(=O)NCc2cccs2)c1,13%,0%,10µM*,-3%,?
Fc1ccccc1CCNCc1ccccc1,6%,-11%,21%,8%,25%
c1ccc(C2(c3ccccc3)CC2C2=NCCN2)cc1 (stereo not given),.,.,?,.,13µM*
O=C(Nc1nc(-c2ccccc2)cs1)c1ccco1,-49%,0%,82%,-11%,3%
O=C(CN1C(=O)CC(c2ccco2)Sc2ccccc21)Nc1ccc(Br)cc1 (stereo not given),.,-8%,.,.,.
COc1ccc2c(c1)c1c(c(=O)n(-c3ccc(F)c(Cl)c3)c(=O)n1CC(=O)N1CCCC1)n2C,.,3%,.,.,.
O=C(C1CCCCN1S(=O)(=O)c1ccccc1)N1CCN(C(c2ccccc2)c2ccccc2)CC1 (stereo not given),22%,18%,1.9µM*,-15%,1.9µM*
COc1cccc(C2CC(=O)Nc3c2c(=O)[nH]c2ncnn32)c1OC (stereo not given),.,-1%,.,.,.
COc1cc(C2/C(=C(\O)c3ccc4c(c3)CC(C)O4)C(=O)C(=O)N2CCCn2ccnc2)cc(OC)c1OC (stereo not given),2%,-11%,-1%,-1%,?
COc1ccc(NS(=O)(=O)c2cc(NC(=O)C3CC3)ccc2N2CCCCC2)cc1,.,5%,-27%,11%,10µM*
CCOc1ccc2nc(NC(=O)C3=NN(c4ccccc4)C(=O)CC3)sc2c1,9%,19%,1%,12%,112%
COC(=O)C1=C(c2c(C)noc2C)C[C@@H]2CC[C@H]1N2C(=O)NCCOc1ccccc1Cl,.,-2%,?,0%,32%
COc1cc(C2C(C#N)=C(N)N(Nc3ccccc3)C3=C2C(=O)CC(C)(C)C3)ccc1OCc1ccccc1 (stereo not given),23%,4%,4.1µM*,-15%,2.9µM*
CC(NC(=O)c1ccccc1)c1nnc(SCC(=O)NC2CCCC2)n1C (stereo not given),3%,-6%,-16%,1%,4%
CCOC(=O)c1c(NC(=O)CCS(=O)(=O)c2ccccc2)sc2c1CCN(C)C2,21%,-18%,?,-14%,?
COCCOc1ccc(C(F)(F)F)cc1NC(=O)c1ccccc1,-7%,0%,1%,1%,0%
CCOC(=O)C1CCCN(S(=O)(=O)c2cc(C(=O)OC)n(C)c2)C1 (stereo not given),0%,0%,4%,4%,36%
CC(C)(C)c1ccc(Cn2c(=N)n(CC(O)c3ccco3)c3ccccc32)cc1 (stereo not given),2%,.,2.3µM*,-11%,12µM*
COc1ccc([C@]23Cc4ccccc4C(O2)C2=C(CC(C)(C)CC2=O)O3)cc1,-9%,?,?,.,0.6µM*
CC(C)=CCN1CCN(Cc2c(C)nn(C)c2Cl)CC1CCO (stereo not given),-2%,1%[57.1 µM],1%,15%,0%
CCOCc1cnc(C)nc1NCC(=O)c1c(C)[nH]c2cc(C)ccc12,0%,-13%,0.83µM*,1%,0.29µM*
CC(=O)N(C)C1=C(N2CCOCC2)C(=O)c2ccccc2C1=O,8%,16%,2.1µM*,17%,0.29µM*
CCCCCCNc1nc(OC)nc(N2CC3CC(C2)c2cccc(=O)n2C3)n1 (stereo not given),.,-1%,8.3µM*,-3%,5%
SMILES,NS1 function inh,Sm TGR block,Pf growth 48h,AMA1-RON2 inh,Pf growth 96h
CN1C[C@@H]2C(c3ccccc3)C3(c4ccccc4)CC2(C3)[C@H]1c1ccccc1 (stereo not given in full),7%,-19%,?,?,?
O=C(c1c[nH]c(C(=O)C(Cl)(Cl)Cl)c1)c1ccccc1Br,.,-4%,13µM*,4%,?
Nc1nonc1-n1nnc(C(=O)N/N=C/c2cccc(Cl)c2Cl)c1CN1CCCC1,3%,1%,2%,8%,11%
O=C1CSC2(CCN(CCCN3c4ccccc4Sc4ccc(Cl)cc43)CC2)N1,0%,.,?,.,8.5µM*
CCOc1cc(C(=O)Nc2cc3c(cc2N2CCOCC2)n(C)c(=O)n3C)cc(OCC)c1OCC,11%,0%,-16%,0%,8.3µM*
O=C(NCCOc1ccccc1)[C@@H]1CCCN1C(=O)c1cccs1,.,.,.,24%,.
O=C(N/N=C/c1cccs1)c1cc(-c2ccncc2)nc2ccccc12,-11%,7%,-12%,-11%,?
COC(=O)C(CCSC)NC(=O)c1c(C)oc2ncn(CC(C)C)c(=O)c12 (stereo not given),.,4%,.,.,.
Cc1cc(NC(=O)CSc2nnc(Cc3ccccc3)n2C)no1,0%,4%,-11%,16%,i
c1ccc2c(c1)Sc1ccccc1N2CCN1CCCC1,.,.,17µM*,.,15µM*
COC(=O)C1=C(c2ccccc2OCc2ccccc2)C[C@@H]2CC[C@H]1N2C(=O)NCc1ccc(OC)c(OC)c1,.,1%,13µM*,-12%,?
CCC(=O)Nc1ccc(C(=O)COC(=O)Cc2ccsc2)cc1,.,-2%,?,-1%,?
Cc1ccc(NS(=O)(=O)c2cc(C(=O)NCc3cccnc3)ccc2C)cc1,-15%,-1%,-20%,-2%,8.3µM*
CC(C(=O)Nc1cccnc1)n1cc([N+](=O)[O-])cn1 (stereo not given),.,2%,?,-7%,-27%
c1ccc(C[n+]2ccccc2)cc1,.,-1%,?,8%,?
CCC(C)(C)n1nnnc1CN1CCN(C(c2ccccc2)c2ccccc2)CC1,-50%,-7%,7.4µM*,-24%,82%
CN(Cc1ccccc1)C(=O)CCC1CCN(S(=O)(=O)N(C)C)CC1,17%,-6%,6%,-9%,?
COc1cccc(CNC(=O)c2cc(S(=O)(=O)N3CCCCC3)ccc2C)c1,.,.,.,-4%,.
Cc1ccc(C(=O)Nc2ccccc2C(=O)NCc2cccnc2)cc1,4%,0%,?,0%,10µM*
Cc1cc(-c2ccccc2)cc(-c2ccccc2)[n+]1CCc1ccccc1,.,-5%,0.47µM*,4%,0.52µM*
CCOc1ccc(NC(=O)CN(C)C(=O)c2cc(S(=O)(=O)N3CCCCCC3)ccc2OC)cc1OCC,.,-12%,?,9%,?
Cc1ccccc1OC(=O)CSc1nnc(-c2ccc3c(c2)OCO3)o1,.,0%,.,.,.
COc1ccc(C2Nc3ccccc3C(=O)N2Cc2ccco2)cc1COc1ccccc1F (stereo not given),5%,-25%,.,-11%,4.1µM*
Oc1ccc(Nc2nc(-c3cccs3)cs2)cc1,18%,1%,34%,13%,32%

# Compound activity (PubChem)
